Measured values as given in PubChem BioAssay.
Several values for one entry are separate records, joined by “and”; a condition that tells them apart may be missing. Equal entries are not always repeated. Activity calls are given as the source filed them.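 The calls were made as follows, unless noted: active = thallium flux through the channel raised or lowered by more than 3 SD from vehicle-only wells, actives on both sides; inactive = the rest.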

Tests used:
[1] = liver-stage malaria parasite growth inhibition, primary screen, cell-based, HepG2, luciferase luminescence, HepG2 viability (AID 624349; in the data active = parasite load remaining mostly below about 12%, no sharp cut-off; inactive = mostly above about 10%;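 also: 100% = mean of DMSO negative control wells on the same plate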); settings: P. berghei liver stage in HepG2, luciferase luminescence, concentration not given here; parasite load remaining: stronger effect = lower value; viability: measured here: HepG2 viability without parasites
[2] = Cy5 fluorescence interference with SSB-bound oligo, artefact control for HCV NS3 helicase inhibitor project, biochemical, NIH Clinical Collection, E. coli SSB (AID 743268; call rule not given here)
[3] = test system: Hepatitis C virus NS3 helicase; assay: HCV NS3 helicase inhibitors, primary screen, biochemical, fluorescence polarization, NIH Clinical Collection (AID 743270; call rule not given here); settings: NS3 helicase binding to Cy5-dT15 DNA, stronger effect = higher value, concentration not given here
[4] = target: Single-stranded DNA-binding protein (Escherichia coli (strain K12)) (UniProt P0AGE0); assay: E. coli SSB displacement from DNA, counter-screen for HCV NS3 helicase inhibitor project, biochemical, fluorescence polarization, NIH Clinical Collection (AID 743271; in the data active = inhibition above about 28%); settings: stronger effect = higher value, concentration not given here
[5] = fluorescence interference in NS3h assay format, artefact control for HCV NS3 helicase inhibitor project, biochemical, NIH Clinical Collection (AID 743272; call rule not given here;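 also: HCV NS3 helicase with a Cy5 labelled single stranded DNA probe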); settings: fluorescence interference counterscreen, stronger effect = lower value
[6] = modulation of C. elegans fzo-1 (AID 1259413; call rule not given here;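 also: fzo-1 mutant C. elegans worms in liquid wells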); settings: C. elegans fzo-1 modulator screen, mean read-out; stronger effect = higher value
[7] = sensitizers of A549 cells to miR-34 induction, primary screen, imaging, A549 dox-inducible miR-34, nuclei and caspase counts (AID 1347080;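 active = compounds whose cell count with miR-34 switched on is under 0.7 times the count with it off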); settings: A549 miR-34 inducible, Hoechst nuclei count, 48 h
F380Y = assay: modulators of BK channel variants, profiling panel, selectivity assay, cell-based, U2OS BacMam, thallium flux, beta subunits (AID 1259406); settings: at 30 µM;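 also: initial slope of Thallos dye fluorescence rise after thallium is added; log ratio against the mean of 0.3% DMSO vehicle wells on the same plate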
F380Y/beta1 = assay: as above; settings: at 30 µM
F380Y/beta2Delta = assay: as above; settings: at 30 µM
F380Y/beta4 = assay: as above; settings: at 30 µM
[8] = target: Calcium-activated potassium channel subunit alpha-1 (Homo sapiens) + Leucine-rich repeat-containing protein 26 (Homo sapiens) (UniProt Q12791+Q2I0M4); assay: as above; settings: F380Y/Slo1WT/gamma1, at 30 µM
Sequence of Calcium-activated potassium channel subunit alpha-1 (Homo sapiens) + Leucine-rich repeat-containing protein 26 (Homo sapiens) (Q2I0M4 whole entry, looked up, one chain of several): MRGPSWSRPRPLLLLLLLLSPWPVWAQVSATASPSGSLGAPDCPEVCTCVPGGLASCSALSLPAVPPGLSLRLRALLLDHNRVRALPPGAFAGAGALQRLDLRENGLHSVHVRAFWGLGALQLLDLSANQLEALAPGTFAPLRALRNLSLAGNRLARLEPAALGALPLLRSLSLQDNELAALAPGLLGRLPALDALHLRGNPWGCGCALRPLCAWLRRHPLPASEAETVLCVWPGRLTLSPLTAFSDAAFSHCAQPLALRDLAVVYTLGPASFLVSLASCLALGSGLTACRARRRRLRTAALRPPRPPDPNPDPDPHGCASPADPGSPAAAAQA

R275C = assay: as above; settings: at 30 µM
R275C/beta1 = assay: as above; settings: at 30 µM
R275C/beta2Delta = assay: as above; settings: at 30 µM
R275C/beta4 = assay: as above; settings: at 30 µM
R275C/Slo1WT/beta2 = assay: as above; settings: at 30 µM
[9] = survival rescue of mitochondrial mutant cells in low glucose, primary screen, MELAS cybrids, Rieske KO mouse fibroblasts, CellTiter-Glo (AID 1508586;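 active = mean z-score across replicates of 1.96 or higher in either the MELAS or the Rieske mutant cell line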;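 also: z relative to plate mean and SD of compound and empty wells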)
[10] = stronger effect = lower value, cell number ratio, induced over uninduced
[11] = measured here: relative caspase fold change +Dox/-Dox
[12] = measured here: total cells with miR-34 induction, stronger effect = lower value
[13] = measured here: total cells without miR-34 induction
[14] = MELAS cybrid survival, CellTiter-Glo 48 h, stronger effect = higher value
[15] = Rieske KO mouse fibroblast survival, CellTiter-Glo 72 h

CCOC(=O)[C@@H](CCc1ccccc1)N[C@@H](C)C(=O)N1CCC[C@H]1C(=O)O
inactive: parasite load remaining [1] 41.4% | fluorescence ratio [2] 1.05 | inhibition [3] -10.4% | inhibition [4] -0.48% | fluorescence ratio [5] 1 | mean signal [6] 237 | fold change [7, 10] 0.958 | log fold change Tl+ flux (F380Y) 0.0242 | log fold change Tl+ flux (F380Y/beta1) 0.0697 | log fold change Tl+ flux (F380Y/beta2Delta) 0.00383 | log fold change Tl+ flux (F380Y/beta4) 0.0422 | log fold change Tl+ flux [8] 0.023 | log fold change Tl+ flux (R275C) 0.0223 | log fold change Tl+ flux (R275C/beta1) -0.00857 | log fold change Tl+ flux (R275C/beta2Delta) -0.00135 | log fold change Tl+ flux (R275C/beta4) -0.0226 | log fold change Tl+ flux (R275C/Slo1WT/beta2) -0.0503
11500: cell count [7, 13]
126%: viability [1]
0.517: fold change [7, 11]
11000: cell count [7, 12]

COc1ccnc(CS(=O)c2nc3cc(OC(F)F)ccc3[nH]2)c1OC (stereo not given)
0.907: z-score [9, 15]
1.32: fold change [7, 11]
9070: cell count [7, 12]
9680: cell count [7, 13]
inactive: parasite load remaining [1] 94.6% | fluorescence ratio [2] 1.07 | inhibition [3] -2.77% | inhibition [4] 1.44% | fluorescence ratio [5] 1.05 | mean signal [6] 243 | fold change [7, 10] 0.937 | z-score [9, 14] 1.33 | log fold change Tl+ flux (F380Y) -0.000729 | log fold change Tl+ flux (F380Y/beta1) -0.0068 | log fold change Tl+ flux (F380Y/beta2Delta) 0.0285 | log fold change Tl+ flux (F380Y/beta4) -0.0379 | log fold change Tl+ flux [8] 0.0336 | log fold change Tl+ flux (R275C) -0.0182 | log fold change Tl+ flux (R275C/beta1) 0.0487 | log fold change Tl+ flux (R275C/beta2Delta) 0.0404 | log fold change Tl+ flux (R275C/beta4) -0.00392 | log fold change Tl+ flux (R275C/Slo1WT/beta2) -0.00592
75.5%: viability [1]

O=C(NC(CO)C(O)c1ccc([N+](=O)[O-])cc1)C(Cl)Cl (stereo not given)
1.3 and 1.21: fold change [7, 11]
87.3%: viability [1]
inactive: parasite load remaining [1] 48.8% | inhibition [3] -4.09% | inhibition [4] 4.1% | fluorescence ratio [5] 1.03 | mean signal [6] 263 | fold change [7, 10] 0.967 and 0.86 | z-score [9, 14] -0.304 | log fold change Tl+ flux (F380Y) -0.0332 | log fold change Tl+ flux (F380Y/beta1) 0.0194 | log fold change Tl+ flux (F380Y/beta2Delta) -0.0071 | log fold change Tl+ flux (F380Y/beta4) 0.000156 | log fold change Tl+ flux [8] 0.0379 | log fold change Tl+ flux (R275C) -0.0175 | log fold change Tl+ flux (R275C/beta1) -0.0341 | log fold change Tl+ flux (R275C/beta2Delta) -0.00719 | log fold change Tl+ flux (R275C/beta4) 0.0483 | log fold change Tl+ flux (R275C/Slo1WT/beta2) 0.0603
active: fluorescence ratio [2] 0.1
7910 and 8980: cell count [7, 13]
0.499: z-score [9, 15]
7650 and 7730: cell count [7, 12]

O=C1C(c2c(O)[nH]c3ccccc23)=Nc2ccccc21
active: inhibition [3] 26.5%
9240 and 5320 and 8410: cell count [7, 13]
inactive: parasite load remaining [1] 27.8% | fluorescence ratio [2] 1.08 | inhibition [4] 18.4% | fluorescence ratio [5] 1.13 | mean signal [6] 275 | fold change [7, 10] 0.964 and 0.92 and 0.909 | z-score [9, 14] -0.237 | log fold change Tl+ flux (F380Y) 0.00735 | log fold change Tl+ flux (F380Y/beta1) 0.00413 | log fold change Tl+ flux (F380Y/beta2Delta) -0.012 | log fold change Tl+ flux (F380Y/beta4) 0.0357 | log fold change Tl+ flux [8] -0.019 | log fold change Tl+ flux (R275C) 0.0422 | log fold change Tl+ flux (R275C/beta1) 0.013 | log fold change Tl+ flux (R275C/beta2Delta) -0.00188 | log fold change Tl+ flux (R275C/beta4) 0.0134 | log fold change Tl+ flux (R275C/Slo1WT/beta2) 0.0591
-0.638: z-score [9, 15]
1.03 and 0.816 and 0.7: fold change [7, 11]
8910 and 4890 and 7650: cell count [7, 12]
67.8%: viability [1]
